# According to the supplement of paper PMC12282887:
# ± gives the standard deviation of the averaged measurements.
# Tests used:
# Test in all cases: promoter activity interaction Z-score (Lux/OD deviation from empty-vector control); higher = stronger promoter induction by the compound
# [1] = system: E. coli BW25113 acrABp lux reporter
# Outline: (§1)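 Low-copy luxCDABE promoter reporters were carried by E. coli BW25113, either wild type or lacking one of three genes, grown in 40 µl LB Lennox in 384-well plates at 37°C. Each compound was run at four 1:2 dilutions in biological duplicates, with OD600 and luminescence read every 30 min for 12 h. Integration used 0–8 h for wild type and 1–9 h for deletion strains, and wells under 10% of the median growth value were removed. Luminescence normalised to growth was fitted against a control, and the Z-transformed residual is the score.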
# [2] = system: E. coli BW25113 micFp lux reporter
# Outline: as §1
# [3] = system: E. coli BW25113 ompFp lux reporter
# Outline: as §1
# [4] = system: E. coli BW25113 robp lux reporter
# Outline: as §1
# [5] = system: E. coli BW25113 soxSp lux reporter
# Outline: as §1
# [6] = system: E. coli BW25113 tolCp lux reporter
# Outline: as §1
# [7] = 28.4 µg/ml, genetic background: wild type
# [8] = 28.4 µg/ml, genetic background: ΔmarA
# [9] = 28.4 µg/ml, genetic background: Δrob
# [10] = 28.4 µg/ml, genetic background: ΔsoxS
# [11] = 56.8 µg/ml, genetic background: wild type
# [12] = 56.8 µg/ml, genetic background: ΔmarA
# [13] = 56.8 µg/ml, genetic background: Δrob
# [14] = 56.8 µg/ml, genetic background: ΔsoxS
# [15] = 113.7 µg/ml, genetic background: wild type
# [16] = 113.7 µg/ml, genetic background: ΔmarA
# [17] = 113.7 µg/ml, genetic background: Δrob
# [18] = 113.7 µg/ml, genetic background: ΔsoxS
# [19] = 227.3 µg/ml, genetic background: wild type
# [20] = 227.3 µg/ml, genetic background: ΔmarA
# [21] = 227.3 µg/ml, genetic background: Δrob
# [22] = 227.3 µg/ml, genetic background: ΔsoxS
smiles,measurement,setting,value
O=c1[nH]c(=O)c2[nH]c(O)nc2[nH]1 [Sodium urate],promoter activity interaction Z-score,[1]; [7],0.0607 ± 0.068
same,promoter activity interaction Z-score,[1]; [8],-0.691 ± 0.25
same,promoter activity interaction Z-score,[1]; [9],0.112 ± 0.14
same,promoter activity interaction Z-score,[1]; [10],-0.119 ± 0.36
same,promoter activity interaction Z-score,[1]; [11],0.0108 ± 0.15
same,promoter activity interaction Z-score,[1]; [12],-1.36 ± 0.16
same,promoter activity interaction Z-score,[1]; [13],0.00464 ± 0.19
same,promoter activity interaction Z-score,[1]; [14],-0.118 ± 0.35
same,promoter activity interaction Z-score,[1]; [15],0.121 ± 0.12
same,promoter activity interaction Z-score,[1]; [16],-1.18 ± 0.34
same,promoter activity interaction Z-score,[1]; [17],-0.0273 ± 0.041
same,promoter activity interaction Z-score,[1]; [18],-0.102 ± 0.19
same,promoter activity interaction Z-score,[1]; [19],0.0857 ± 0.087
same,promoter activity interaction Z-score,[1]; [20],-0.114 ± 0.23
same,promoter activity interaction Z-score,[1]; [21],0.315 ± 0.14
same,promoter activity interaction Z-score,[1]; [22],-0.127 ± 0.56
same,promoter activity interaction Z-score,[2]; [7],0.0581 ± 0.23
same,promoter activity interaction Z-score,[2]; [8],-0.118 ± 0.23
same,promoter activity interaction Z-score,[2]; [9],-0.0289 ± 0.19
same,promoter activity interaction Z-score,[2]; [10],0.0526 ± 0.22
same,promoter activity interaction Z-score,[2]; [11],0.0725 ± 0.02
same,promoter activity interaction Z-score,[2]; [12],-0.0713 ± 0.39
same,promoter activity interaction Z-score,[2]; [13],0.0271 ± 0.23
same,promoter activity interaction Z-score,[2]; [14],0.0688 ± 0.17
same,promoter activity interaction Z-score,[2]; [15],0.114 ± 0.09
same,promoter activity interaction Z-score,[2]; [16],-0.218 ± 0.078
same,promoter activity interaction Z-score,[2]; [17],-0.082 ± 0.13
same,promoter activity interaction Z-score,[2]; [18],0.0891 ± 0.29
same,promoter activity interaction Z-score,[2]; [19],0.0879 ± 0.087
same,promoter activity interaction Z-score,[2]; [20],-0.0859 ± 0.057
same,promoter activity interaction Z-score,[2]; [21],-0.12 ± 0.13
same,promoter activity interaction Z-score,[2]; [22],-0.223 ± 0.39
same,promoter activity interaction Z-score,[3]; [7],-0.0285 ± 0.013
same,promoter activity interaction Z-score,[3]; [8],-0.27 ± 0.27
same,promoter activity interaction Z-score,[3]; [9],-0.245 ± 0.31
same,promoter activity interaction Z-score,[3]; [10],0.0289 ± 0.054
same,promoter activity interaction Z-score,[3]; [11],0.162 ± 0.082
same,promoter activity interaction Z-score,[3]; [12],-0.186 ± 0.1
same,promoter activity interaction Z-score,[3]; [13],-0.168 ± 0.14
same,promoter activity interaction Z-score,[3]; [14],0.253 ± 0.42
same,promoter activity interaction Z-score,[3]; [15],0.31 ± 0.34
same,promoter activity interaction Z-score,[3]; [16],-0.874 ± 0.12
same,promoter activity interaction Z-score,[3]; [17],-0.0944 ± 0.13
same,promoter activity interaction Z-score,[3]; [18],0.241 ± 0.093
same,promoter activity interaction Z-score,[3]; [19],0.726 ± 0.41
same,promoter activity interaction Z-score,[3]; [20],0.504 ± 0.044
same,promoter activity interaction Z-score,[3]; [21],0.739 ± 0.45
same,promoter activity interaction Z-score,[3]; [22],0.654 ± 0.45
same,promoter activity interaction Z-score,[4]; [7],0.189 ± 0.027
same,promoter activity interaction Z-score,[4]; [8],-0.944 ± 0.38
same,promoter activity interaction Z-score,[4]; [9],-0.184 ± 0.64
same,promoter activity interaction Z-score,[4]; [10],0.198 ± 0.34
same,promoter activity interaction Z-score,[4]; [11],0.19 ± 0.1
same,promoter activity interaction Z-score,[4]; [12],-0.157 ± 0.22
same,promoter activity interaction Z-score,[4]; [13],0.189 ± 0.29
same,promoter activity interaction Z-score,[4]; [14],0.0419 ± 0.49
same,promoter activity interaction Z-score,[4]; [15],0.246 ± 0.37
same,promoter activity interaction Z-score,[4]; [16],-1.37 ± 0.15
same,promoter activity interaction Z-score,[4]; [17],-0.253 ± 0.052
same,promoter activity interaction Z-score,[4]; [18],-0.163 ± 0.39
same,promoter activity interaction Z-score,[4]; [19],0.613 ± 0.94
same,promoter activity interaction Z-score,[4]; [20],0.235 ± 0.099
same,promoter activity interaction Z-score,[4]; [21],0.286 ± 0.0035
same,promoter activity interaction Z-score,[4]; [22],1.01 ± 0.33
same,promoter activity interaction Z-score,[5]; [7],0.0961 ± 0.26
same,promoter activity interaction Z-score,[5]; [8],-0.0522 ± 0.15
same,promoter activity interaction Z-score,[5]; [9],0.0395 ± 0.24
same,promoter activity interaction Z-score,[5]; [10],-0.0315 ± 0.002
same,promoter activity interaction Z-score,[5]; [11],-0.0307 ± 0.019
same,promoter activity interaction Z-score,[5]; [12],-0.0796 ± 0.096
same,promoter activity interaction Z-score,[5]; [13],0.0954 ± 0.4
same,promoter activity interaction Z-score,[5]; [14],-0.135 ± 0.051
same,promoter activity interaction Z-score,[5]; [15],0.0999 ± 0.14
same,promoter activity interaction Z-score,[5]; [16],-0.0884 ± 0.18
same,promoter activity interaction Z-score,[5]; [17],-0.00479 ± 0.23
same,promoter activity interaction Z-score,[5]; [18],0.0412 ± 0.16
same,promoter activity interaction Z-score,[5]; [19],-0.0463 ± 0.28
same,promoter activity interaction Z-score,[5]; [20],-0.0252 ± 0.33
same,promoter activity interaction Z-score,[5]; [21],0.122 ± 0.45
same,promoter activity interaction Z-score,[5]; [22],-0.094 ± 0.097
same,promoter activity interaction Z-score,[6]; [7],0.639 ± 0.76
same,promoter activity interaction Z-score,[6]; [8],0.214 ± 0.76
same,promoter activity interaction Z-score,[6]; [9],-0.337 ± 0.13
same,promoter activity interaction Z-score,[6]; [10],0.0334 ± 0.15
same,promoter activity interaction Z-score,[6]; [11],-0.365 ± 0.23
same,promoter activity interaction Z-score,[6]; [12],-0.26 ± 0.17
same,promoter activity interaction Z-score,[6]; [13],0.0782 ± 0.61
same,promoter activity interaction Z-score,[6]; [14],-0.0978 ± 0.24
same,promoter activity interaction Z-score,[6]; [15],-0.0784 ± 0.044
same,promoter activity interaction Z-score,[6]; [16],-0.877 ± 0.12
same,promoter activity interaction Z-score,[6]; [17],-0.397 ± 1.1
same,promoter activity interaction Z-score,[6]; [18],0.132 ± 0.047
same,promoter activity interaction Z-score,[6]; [19],-0.0307 ± 0.037
same,promoter activity interaction Z-score,[6]; [20],-0.7 ± 0.17
same,promoter activity interaction Z-score,[6]; [21],1.21 ± 1.3
same,promoter activity interaction Z-score,[6]; [22],-0.0415 ± 0.19
